Screening results deposited in PubChem by National Center for Advancing Translational Sciences (NCATS).
The list is not random: actives were taken first. Their share in the collection is about 3.7%.
Tau fibril ThT – blocks human tau fibril formation measured by thioflavin T | Potency, µM (top dose mostly 57.4 µM), without a hit: top-dose activity, negative = inhibition, hits mostly inhibitors | actives 2.1% (n = 270,000) | recombinant tau K18 P301L, heparin-induced fibrillization, ThT fluorescence; note: % is set by controls: 0 for no effect and ±100 for the full control effect; nearly all actives have a fitted effect of over 55% in size
Target sequence (P10636 561-689 P618L limits assumed): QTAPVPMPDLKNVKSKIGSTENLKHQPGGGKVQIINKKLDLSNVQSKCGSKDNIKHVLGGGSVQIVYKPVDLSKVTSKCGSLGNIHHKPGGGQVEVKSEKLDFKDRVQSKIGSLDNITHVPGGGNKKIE
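Tau K18 P301L fragment (15 uM unlabeled plus 0.24 uM Alexa 594-labeled) in 100 mM sodium acetate pH 7 with compound, fibrillization induced by 20 uM heparin for 6 hr at 37 C. Thioflavin T (30 uM) added, fluorescence read after 1 hr (ex 450, em 510 nm).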
HttQ103 aggreg – inhibitors of mutant huntingtin aggregate formation in PC12 cells; PC12 HttQ103-GFP aggregates, Acumen cytometry, 40 h; Potency, µM (top dose mostly 46.1 µM), inactives show at the top dose activity change, negative = inhibition, usual class: inhibitors; actives 1.1% (n = 220,000); note: % is set by controls: 0 for no effect and ±100 for the full control effect; nearly all actives have a fitted effect of over 60% in size
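Inducible Q103 Huntingtin exon 1–GFP PC12 line, 1500 cells/well in phenol red free DMEM with 5% equine and 5% calf serum. Tebufenozide 100 nM induced expression; compounds titrated; aggregates quantified by cytometry.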
Tau fibril FP – tau fibrillization inhibition (FP). P10636. K18 P301L tau heparin fibrillization, Alexa594 FP, 6 h. Potency, µM (top dose mostly 57.7 µM), without a hit: at the highest dose activity, negative = inhibition, actives largely listed as inhibitors. actives 0.39% (n = 280,000). AID 1468; note: % is set by controls: 0 for no effect and ±100 for the full control effect; nearly all actives have a fitted effect of over 55% in size
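Recombinant K18 P301L […], labeled with Alexa 594 at 0.24 uM over 15 uM unlabeled; heparin inducer 20 uM final; 37 C, 6 hr; FP endpoint.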
Tau fluor counter – counter-screen for tau fibril formation inhibitors. Potency, µM (series often up to 57.7 µM), for inactives: top-dose activity change, negative = decrease. tau K18 P301L Alexa594 fluorescence, heparin fibrillization. AID 1463. actives 0.93% (n = 280,000); note: % is set by controls: 0 for no effect and ±100 for the full control effect; nearly all actives have a fitted effect of over 55% in size
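Human tau K18 P301L (15 uM unlabeled, 0.24 uM Alexa 594-labeled) in 100 mM sodium acetate pH 7 with 20 uM heparin, 6 hr at 37 C. ThT 30 uM added, 1 hr ambient; Alexa 594 FP and total fluorescence read at 555/632 nm.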
HTT ATP protect – cytoprotection in Huntington HTT-Q103 PC12 cell model; PC12 HTT-Q103 induced, cytoprotection, ATP luminescence, 40 h; actives 0.14% (n = 230,000); Potency, µM (doses to about 56.4 µM), inactives show cytoprotection (ATP increase), most hits filed as activators; note: % of control where 0% means no effect; nearly all actives have a fitted effect of over 45% in size
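PC12 cells stably carrying ecdysone-inducible Htt exon 1 (Q103)–GFP were induced with 100 nM tebufenozide (final) alongside library compounds in a dose series. Cytoprotection was scored as retained ATP by ATPlite luminescence.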
Numbers without * were called inactive; ? = inconclusive; / = no result shown; [ ] = another dose, or the depositor's remark. Calls come from the whole dose curve; as a rule, active = well fitted curve in the direction sought with a large enough effect; inconclusive = small, poorly fitted or top-dose-only effect, or another doubt; inactive = no such curve, though single readings can be large; an effect the other way counts as inactive or inconclusive. Potency is the fitted concentration of half-maximal effect.

SMILES	Tau fibril ThT	HttQ103 aggreg	Tau fibril FP	Tau fluor counter	HTT ATP protect
COC(=O)c1cccc(NC(=S)Nc2ccc(Cl)c(Cl)c2)c1	4.8%	-2.7%[9.22 µM]	?	20µM*[quencher]	5.1%[10 µM]
CCOc1ccc(/C=C/c2nc3ccccc3n2S(=O)(=O)c2ccc(Br)cc2)cc1	-17.3%	/	?	-25.3%	/
O=C(/C=C/c1ccccc1Cl)Nc1cccc(S(=O)(=O)NC2=NCCCCC2)c1	0.7%	1.0%	?	14.1µM*[quencher]	/
CCCCCOc1ccc(/C=c2\sc3nc(=O)c(-c4ccccc4)nn3c2=O)cc1OC	?	-2.0%	4.0%	-10.1%	2.3%[10 µM]
Cc1ccc(C(C(=O)NC2CCCCC2)N(Cc2ccccc2)C(=O)Cc2c[nH]c3ccccc23)o1 (stereo unspecified)	-13.0%	20µM*	10.5%	-24.5%	17.5%[10 µM]
COc1ccc(/C=C/C(=O)c2cc3cccc(OC)c3oc2=O)cc1	7.08µM*	28.5%	13.7%	-21.8%	-30.2%
COc1ccc2[nH]cc(CCNc3ncnc4ccc(-c5cccc(C#N)c5)cc34)c2c1	/	/	/	/	-117.3%
CN(C)C=Nc1ncc2c([nH]c3ccccc32)c1C#N	-10.1%	6.31µM*	-5.5%	-3.3%	-21.4%
O=c1[nH]c2ccccc2n1CCCSc1cnc2ccccc2n1	?	11.2µM*	-0.7%	-2.9%	-10.9%
O=S(=O)(c1ccc(NC(=S)N/N=C/c2ccc(O)c(O)c2)cc1)N1CCOCC1	?	2.3%[9.22 µM]	2.1%	?	3.4%[10 µM]
Cc1ccc(Nc2nc(N)c([N+](=O)[O-])c(NCc3ccco3)n2)cc1C	15.8µM*	-23.6%	?	28.2µM*[quencher]	-0.4%[10 µM]
COc1ccc(C(=O)/C=C/c2ccc(N3CCCCC3)c([N+](=O)[O-])c2)c(OC)c1	3.98µM*	?	3.9%	?	15.9%[1.9 µM]
CCc1oc(C(=O)O)cc1CN(CC)CC	1.9%	15.6%	0.7%	2.3%	7.0%[10 µM]
CCOC(=O)c1ccc(NC(=O)C2=C(C)Nc3nc(SCc4ccc(Cl)cc4)nn3C2c2ccc(OC)cc2)cc1 (stereo unspecified)	-1.9%	/	-13.6%	-1.0%	/
COc1ccc(Nc2nc(Nc3ccc(OC)cc3OC)nc(N3CCN(C)CC3)n2)c(OC)c1	?	?	?	10µM*[quencher]	3.2%[10 µM]
COc1ccccc1-c1nnc(C2CCN(S(=O)(=O)c3ccccc3)CC2)o1	-6.3%	/	-4.8%	-10.3%	/
Cc1cccc(N2CCN(S(=O)(=O)c3nnc(NC(=O)c4ccc(Cl)cc4)s3)CC2)c1	?	/	4.3%	-29.3%	/
O=C(Nc1cccnc1)c1ccccc1NS(=O)(=O)c1ccc(F)cc1	-5.5%	?	-1.8%	-8.4%	-94.5%
CN(/N=C/c1cc([N+](=O)[O-])ccc1O)c1ccccc1	?	-31.2%	0.9%	-19.6%	0.4%[10 µM]
CCNC(=O)[C@H]1O[C@@H](n2cnc3c(N)nc(NCCc4ccc(CCC(=O)O)cc4)nc32)[C@H](O)[C@H]1O	-11.2%	/	-0.8%	-7.5%	/
COC(=O)NC(CC(C)=O)c1ccccc1 (stereo unspecified)	-6.5%[11.5 µM]	/	-2.6%[11.6 µM]	-9.5%[11.6 µM]	-14.7%[10 µM]
C/C(=N\Nc1cccc2cccnc12)c1ccc[nH]1	4.47µM*	-1.8%	14.2%	?	-39.6%[10 µM]
CCOC(=O)c1c(C)[nH]c(/C(C)=N/O)c1C	10.5%	-20.2%	2.1%	2.3%	4.9%
NS(=O)(=O)c1ccc(N=Nc2c(=O)[nH]n3c(=O)c4c([nH]c23)CCCC4)cc1	7.94µM*	-2.4%[9.22 µM]	5.4%	-28.8%	-0.4%[10 µM]
CC(=O)NS(=O)(=O)c1ccc(N=c2ssc3c2-c2cc(C)ccc2NC3(C)C)cc1	?	?	-5.2%	-15.5%	6.4%[10 µM]
SMILES	Tau fibril ThT	HttQ103 aggreg	Tau fibril FP	Tau fluor counter	HTT ATP protect
CC1=NN(c2ccccc2)C(=O)/C1=C\c1ccc(Br)s1	12.6µM*	0.708µM*	-0.6%	?	5.2%[10 µM]
COc1ccc(-c2nc3c(c4c2C[C@H](c2ccccc2)OC4)CN(S(=O)(=O)c2ccc(NC(C)=O)cc2)CC3)c(C)c1	2.1%[11.5 µM]	/	-5.7%[11.6 µM]	-6.1%[11.6 µM]	-9.7%[10 µM]
COc1ccc(NC(=O)Cn2c(=O)n(Cc3ccccc3)c(=O)c3oc4ccccc4c32)cc1Cl	?	/	28.2µM*	-27.9%	/
CCC(Sc1nncn2c1cc1oc(C)cc12)C(=O)Nc1ccc(F)cc1 (stereo unspecified)	?	/	-12.5%	?	/
COc1cccc(Nc2nc(NCCO)c3ccccc3n2)c1	-0.5%	8.91µM*	3.7%	-13.0%	-55.0%
Nc1n[nH]c(N)c1N=Nc1ccc(F)cc1	?	-8.6%	0.6%	?	-49.6%
O=C(O)/C=C/C(=O)NC1CCCCC1	5.5%	3.55µM*	-6.4%	1.1%	-58.0%[10 µM]
S=C(NC1CC1)N1CCc2ccccc2C1	-2.8%	-11.9%	1.7%	1.0%	0.4%
CC(=O)Nc1ccc(NC(=O)COC(=O)c2c3c(nc4ccccc24)CCN(Cc2ccccc2)C3)cc1	-11.5%	3.98µM*	9.6%	?	5.9%[10 µM]
CCOC(=O)c1ccc(NC(=O)c2cn(-c3ccccc3)nc2-c2ccncc2)cc1	-4.3%	-1.7%	28.2µM*	?	13.7%[10 µM]
CCN(C(=O)CSc1nc2cc(Cl)ccc2c(=O)n1Cc1ccco1)C1CCS(=O)(=O)C1 (stereo unspecified)	-8.3%	25.3%	2.4%	-7.7%	2.82µM*
CCOC(=O)c1c(C)[nH]c2c1cc(O)c1ccccc12	15.8µM*	-12.9%	-3.2%	?	-18.3%
CC(=O)N1CCc2cc(S(=O)(=O)NC(Cc3ccccc3)C(=O)Nc3cccc(C)c3)ccc21 (stereo unspecified)	-1.9%	/	-13.5%	-21.6%	/
CC(C)(C)c1ccc2c(c1)N(CC(=O)NCCCN1CCN(c3ccccc3F)CC1)C(=O)CO2	-7.4%	/	8.0%	-3.1%	/
Cc1ccc(/C=C/C(=O)NCc2ccc(S(N)(=O)=O)cc2)o1	25.1µM*	1.1%[9.22 µM]	?	-15.9%	-17.3%
CC1CCN(CC(=O)NCc2ccccc2)CC1	-4.9%	2.51µM*	-6.5%	1.4%	-5.2%[0.074 µM]
O=c1c2c3c(sc2n(Cc2ccc(F)cc2Cl)c(=O)n1-c1ccc(Cl)cc1)CCC3	-6.2%	/	-5.6%	-7.7%	/
CC(=O)Nc1cccc(-c2nnc(SCC(=O)c3cc([N+](=O)[O-])ccc3Cl)o2)c1	?	/	-9.7%	20µM*[quencher]	/
CN(C)/C=N/c1[nH]ncc1C#N	-2.6%	13.6%	1.2%	3.4%	-8.7%[10 µM]
N=c1n(Cc2ccccc2)c2ccccc2n1CC(O)COc1ccc(Cl)cc1Cl (stereo unspecified)	9.8%	-2.8%[9.22 µM]	-9.8%	-6.4%	6.3%[10 µM]
CCc1nn2c(=O)cc(COC(=O)c3ccccc3NC(=O)c3ccc(C(C)(C)C)cc3)nc2s1	-9.3%	/	4.4%	-7.2%	/
